Screening data (PubChem BioAssay)
p53ts 32C tox – qHTS Screen for Compounds that Selectively Target Cancer Cells with p53 Mutations: Cytotoxicity of p53ts Cells at the Permissive Temperature; H1299-p53A138V at 32C, ATP luminescence viability, 24 h; Potency, µM (titrated, usually from 46.1 µM), hits mostly cytotoxic; actives 0.93% (n = 130,000); note: nearly all actives have a fitted effect of over 55% in size
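ATP-content luminescence (ATPlite) read-out after 24 h compound exposure at 32C in H1299-p53A138V cells (600/well). Tested up to 46 uM. Normalized to DMSO (0%) and 100 uM tamoxifen (100% killing); Hill-fit AC50.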
Peg3 imprint – qHTS Assay for Compounds that Induce Erasure of Genomic Imprints. Potency, µM (highest dose often 60.7 µM), actives largely listed as activators. actives 0.02% (n = 110,000). mouse ES Peg3-LacZ reporter, beta-gal luminescence, 40 h. AID 1948, 2009
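Each well holds 300 Peg3LacZ-Neo (maternal) female ES cells incubated 40 h at 37C, 5% CO2. LacZ is measured by BetaGlo luminescence, with AC50 and maximum efficacy derived from dose-response curves.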
IkB signaling – IkB Signaling | ABC-DLBCL IkBa-CBG/CBR dual luciferase ratio, 4 h; response scale: scaled: untreated 0%, proteasome inhibitor 100% | Potency, µM (doses to about 57.1 µM) | actives 0.04% (n = 110,000); active = well fitted curve in the direction sought with a large enough effect in the signal ratio, not every such curve was filed as active; inconclusive = small, poorly fitted or top-dose-only effect, or a change in a side signal; the % refers to the signal ratio;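 note: the direction sought is a rising ratio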
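In this assay, an IκBα–CBG68 fusion accumulates when IKK-driven degradation is blocked; native CBR normalizes for cell number. OCI-Ly3 cells were treated 4 h with compound and doxycycline, then green and red light read after Chroma-Glo addition.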
FLuc inh – qHTS Assay for Inhibitors of Firefly Luciferase; Luciferin 4-monooxygenase (Photinus pyralis), P08659; purified firefly luciferase, luminescence, 8 min; actives 2.2% (n = 72,000); Potency, µM (titrated, usually from 57.1 µM), hits mostly inhibitors; AID 411, 2009; note: nearly all actives have a fitted effect of over 40% in size
Target sequence (P08659 whole entry, looked up): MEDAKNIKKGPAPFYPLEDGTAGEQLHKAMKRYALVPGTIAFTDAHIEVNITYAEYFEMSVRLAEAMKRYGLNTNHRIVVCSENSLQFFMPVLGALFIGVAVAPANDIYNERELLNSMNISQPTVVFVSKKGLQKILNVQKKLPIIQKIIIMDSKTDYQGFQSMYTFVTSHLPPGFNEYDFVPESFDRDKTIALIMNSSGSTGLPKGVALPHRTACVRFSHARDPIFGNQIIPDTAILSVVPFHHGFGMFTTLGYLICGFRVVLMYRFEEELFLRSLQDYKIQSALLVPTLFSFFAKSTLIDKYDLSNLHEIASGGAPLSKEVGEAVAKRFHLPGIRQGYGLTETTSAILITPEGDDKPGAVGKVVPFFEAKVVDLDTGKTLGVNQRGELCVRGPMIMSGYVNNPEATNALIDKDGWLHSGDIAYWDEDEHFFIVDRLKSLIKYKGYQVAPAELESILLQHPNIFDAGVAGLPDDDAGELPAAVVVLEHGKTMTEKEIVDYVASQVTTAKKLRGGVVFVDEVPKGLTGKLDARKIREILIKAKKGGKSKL
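qHTS concentration-response profiling: light output of P. pyralis luciferase with luciferin and 10 uM ATP, imidazole buffer pH 7.2. Read by luminescence after 8-min room-temperature incubation.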
p53ts 39C kill – qHTS Screen for Compounds that Selectively Target Cancer Cells with p53 Mutations: Cytotoxicity of p53ts Cells at the Nonpermissive Temperature. H1299-p53A138V viability at 39C, ATP luminescence, 24 h. Potency, µM (top dose mostly 46.1 µM), hits mostly cytotoxic. actives 1.5% (n = 130,000). AID 902, 2007; note: nearly all actives have a fitted effect of over 55% in size
Hits are given with their value; i = inactive; ? = inconclusive; nt = no result shown; ! = repeats disagree; [ ] = remark or other dose. An excerpt weighted towards active compounds, which were near 2.4% of everything screened. Unless noted, calls come from the whole dose curve; as a rule, active = well fitted curve in the direction sought with a large enough effect; inconclusive = small, poorly fitted or top-dose-only effect, or another doubt; inactive = no such curve, though single readings can be large; an effect the other way counts as inactive or inconclusive.

SMILES	p53ts 32C tox	Peg3 imprint	IkB signaling	FLuc inh	p53ts 39C kill
Cc1cc(F)ccc1NC(=O)CS(=O)(=O)c1cccc2nsnc12	i	i[10.9 µM]	i	nt	0.04µM
CCc1cccc(-n2c(=O)c3cccnc3n2CC(=O)NCc2ccc(C)cc2)c1	i	i[10.9 µM]	i	nt	i
CC1=C(c2ccc(Cl)cc2)S(=O)(=O)N=C1N1CCN(c2cccc(C)c2)C(C)C1 (stereo not given)	i	i[10.9 µM]	i	nt	i
Cc1cc(NCCOCCO)n2ncc(-c3ccc(Cl)cc3)c2n1	?	i	i	6.31µM	?
COc1cccc(-c2nn(-c3ccccc3)cc2C(=O)NCC(=O)O)c1	?	i	i	20µM	i
COc1ccccc1Nc1nc(-c2cccs2)cs1	i	i	?	13µM	i
COc1ccc2nc(SCC(N)=O)[nH]c2c1	i	i	i	i	i
COc1ccc(-c2nnc(N(C)C(=O)c3cccnc3)s2)cc1	?	i	i	6.3µM	?
CCOc1ccc(/C=C/c2nc(C#N)c(N3CCCCC3)o2)cc1	i	i[10.9 µM]	i	nt	i
COc1ccc(NC(=O)CSc2nnc(NC(=O)NC3CCCCC3)s2)cc1OC	10µM	i[10.9 µM]	?	nt	7.94µM
Cc1cc(C)cc(NC(=O)CSc2oc(-c3ccco3)nc2S(=O)(=O)c2ccc(Cl)cc2)c1	10µM	i[10.9 µM]	?	nt	6.3µM
COc1cc(NC(=O)CSc2nc3nc(C)c(Cc4ccccc4)c(C)n3n2)cc(OC)c1OC	i	i[10.9 µM]	?	nt	i
Cc1c(Cl)cccc1-c1ccc(C(=O)Nc2ccc3oc(-c4cccnc4)nc3c2)o1	i	i[10.9 µM]	i	nt	i
COC(=O)c1ccc(CSc2nc3ccccc3o2)cc1	i	i	i	15.8µM	i
Cc1cc2c(cc3c(SCc4cccc(F)c4)nnc(C)n32)o1	i	i[10.9 µM]	i	nt	i
Cc1ccc(N(CC(C)C)S(=O)(=O)c2nnc(NC(=O)c3ccco3)s2)cc1	i	i[10.9 µM]	i	nt	i
COc1ccc(-c2nnc(SCC(=O)/C(C#N)=C(\C)N)o2)cc1	i	i	i	5.01µM	i
COc1ccc(-c2cc(C(=O)N3CCN(c4ccccn4)CC3)c3ccccc3n2)cc1	13µM	i	?	1.3µM	13µM
C=CC(=O)OCCOCCOC(=O)C=C	i[1.84 µM]	i	?	nt	32µM
CCS(=O)(=O)N1CCc2cc(C(=O)Nc3ccc(OC)c(Cl)c3)ccc21	i	i[10.9 µM]	i	nt	i
COc1ccc(-c2cc(C(=O)N3CCOCC3)no2)cc1OC	i	i	i	i	i
O=C(O)[C@H](C1NCCS1)N1C(=O)c2ccccc2C1=O (stereo not given in full)	nt	i[10.9 µM]	nt	nt	nt
O=C(NCc1ccccc1Cl)c1cccc(C(F)(F)F)c1	i	nt	nt	nt	16µM
CCOc1ccc(-c2cc(C(=O)NCc3ccc(C)cc3)c3ccccc3n2)cc1	i	i[10.9 µM]	i	nt	i
O=C(CSc1nnnn1-c1ccccc1)NC(=O)Nc1ccc2c(c1)OCCO2	i	i	i	15.8µM	i
SMILES	p53ts 32C tox	Peg3 imprint	IkB signaling	FLuc inh	p53ts 39C kill
Cc1cccc(-n2ncc3c(NC4CCCCC4)ncnc32)c1	10µM	i	i	10µM	15.8µM
O=C(Nc1ccc(N2CCCC2)cc1)c1ccccc1F	?	nt	nt	nt	i
Cc1ccc(-c2nnc(SCC(=O)Nc3ccccc3F)o2)cc1	5.01µM	i	?	i	2.51µM
CN(C)c1ccc(-c2nc(N(C)C)c3ccccc3n2)cc1	i	i	i[11.4 µM]	i[2.29 µM]	i
Cn1cc(SCC(=O)NCc2ccc3c(c2)OCO3)c2ccccc21	i	i	i	i	i
CCn1c2ccccc2c2cc(CN3CCN(Cc4ccc(OC)c(OC)c4)CC3)ccc21	i	i[10.9 µM]	?	nt	25µM
Cc1ccc(Cl)cc1N(C)C(=O)c1cc2ccc3cccnc3c2[nH]1	i	i[10.9 µM]	?	nt	25.1µM
COc1ccc(C)cc1NC(=O)N1CCC(CN2CCOCC2)CC1	i	nt	nt	nt	nt
CCCN1C(=O)/C(=C2\SC(N3CCCCC3)=NC2=O)c2ccccc21	?	i	i	16µM	?
CC#C[C@]1(O)CC[C@H]2C3CCC4=CC(=O)CCC4=C3[C@@H](c3ccc(N(C)C)cc3)C[C@@]21C (stereo not given in full)	nt	i	nt	nt	nt
Clc1ccc(OCc2nc(-c3ccncc3)no2)c(Br)c1	?	i	?	7.94µM	?
Cc1ccc(-c2nnc(N(C)C(=O)c3cccnc3)s2)cn1	i	i	i	i	i
O=C(O)CCC(=O)N1CCN(c2ccc(C(=O)c3ccc(F)cc3)cc2)CC1	i	i	i	i	i
COC(=O)c1ccc(CSc2nc3c([nH]c4ccccc43)c(=O)n2-c2cc(C)cc(C)c2)o1	i	i[10.9 µM]	i	nt	16µM
O=C(c1ccc2c(c1)OCCCO2)c1cccs1	?	i	i	13µM	?
CCOC(=O)c1ccc(N2C(=O)c3n[nH]c(-c4cccs4)c3C2c2cccc(F)c2)cc1 (stereo not given)	i	i[10.9 µM]	?	nt	6.31µM
COc1ccc(CNc2nc(-c3ccc(C(=O)N(C)C)cc3)nc3ccccc23)c(OC)c1	i	i	i[11.4 µM]	i[2.29 µM]	i
CCCc1cc(=O)oc2c3c(ccc12)OCN(Cc1ccc(OC)cc1)C3	i	i[10.9 µM]	i	nt	i
Cc1cnc(NC(=O)CSc2nnc(COc3c(C)cccc3C)o2)s1	i	i	i	i	i
Fc1ccc([C@H]2CCNC[C@H]2COc2ccc3c(c2)OCO3)cc1	31.6µM	i	?	5.01µM	10µM
O=C(CCc1ccc(O)cc1)c1c(O)cc(O)cc1O[C@@H]1O[C@@H](CO)[C@@H](O)[C@@H](O)[C@H]1O	nt	nt	i[11.4 µM]	i[11.4 µM]	nt
O=C(CSc1nnc(-c2ccccc2)o1)Nc1ccccc1F	12.6µM	i	?	i	10µM
CCOC(=O)N1CCc2c(sc(NCc3cccs3)c2C(=O)Nc2cc(Cl)ccc2OC)C1	i	i[10.9 µM]	?	nt	?
Cc1c(Cl)cccc1-c1ccc(/C=C(\C#N)c2nc3ccccc3[nH]2)o1	?	i[10.9 µM]	i	nt	13µM
Nc1nonc1-c1nc2ccccc2[nH]1	i	i	i	i	i
Cc1cc(C)c2c(NC(=O)c3ccccc3Cl)c(C(=O)NCc3ccc(Cl)cc3)sc2n1	?	i[10.9 µM]	i	nt	2.5µM
COc1ccc(C(=O)NC(c2ccccc2Cl)c2cc(Cl)c3cccnc3c2O)cc1 (stereo not given)	i	i[10.9 µM]	?	nt	2.5µM
CN=c1scc(-c2cccs2)n1/N=C/c1ccc(O)c(O)c1O	nt	nt	nt	nt	6.31µM
Cc1ccccc1-c1nnc2c3ccccc3c(C)nn12	i	nt	nt	nt	i
